High-throughput results (PubChem)
BoNT-F LC inh – inhibitors of Botulinum neurotoxin F light chain protease | Multiplex microsphere protease cleavage assay, flow cytometry | inhibition, % at 10 µM | hit rate 0.22% among 360,000 | AID 588497; in the data active = inhibition above about 35%, passing the limit was not always enough; inconclusive = no clear call, values can overlap the other calls; also: plate controls were buffer without enzyme for full effect and enzyme alone for no effect
MazEF act – increases E. coli MazEF RNase cleavage of RNA; AID 504720; hit rate 0.32% among 350,000; activation, % at 20 µM; FAM/BHQ RNA-DNA oligo cleavage fluorescence, 5 h; in the data active = activation above about 50%
Target sequence (P0AE70 whole entry, looked up): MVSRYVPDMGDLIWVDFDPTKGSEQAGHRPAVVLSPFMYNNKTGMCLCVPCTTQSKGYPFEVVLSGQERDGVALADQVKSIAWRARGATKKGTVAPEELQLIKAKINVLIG
Autofluor counter – flagged as autofluorescent in microsphere protease counterscreen; hit rate 3.1% among 360,000; AID 624483; fluorescence intensity (test concentration not listed); compound autofluorescence counterscreen, microsphere flow cytometry; active compounds read high; in the data active = fluorescence intensity above about 16000; inconclusive = no clear call, values can overlap the other calls
BoNT-A LC inh2 – blocks Botulinum neurotoxin A light chain protease; multiplex microsphere protease substrate cleavage, flow cytometry; hit rate 0.17% among 360,000; inhibition, % at 10 µM; also: plate controls were buffer without enzyme for full effect and enzyme alone for no effect
Anthrax LF prot – blocks Bacillus anthracis lethal factor protease. P15917. multiplex microsphere protease cleavage assay, LF. inhibition, % at 10 µM. hit rate 0.12% among 360,000; also: plate controls were buffer without enzyme for full effect and enzyme alone for no effect
* marks the source's active call; other numbers are inactive results; u = inconclusive; x = not tested or not shown; + = active, no number. Compounds with a hit are over-represented: about 3.6% of the library has one in this group of screens. Rule as the data show it, unless noted: active = inhibition above about 30%; inconclusive = no clear call, values can overlap the other calls; inactive = below that.

SMILES | BoNT-F LC inh | MazEF act | Autofluor counter | BoNT-A LC inh2 | Anthrax LF prot
C=CCn1c(=S)sc2c(=O)[nH]cnc21 | u | 0 | 3494 | -1 | 53*
CC(=O)n1c(C=Nc2ccc(Cl)cc2)c(O)c2ccccc21 | -1 | + | 4626 | -1 | -6
O=C(COC(=O)Cn1cc(C(F)(F)F)ccc1=O)Nc1ccccc1 | 1 | -5 | 8763 | 0 | 2
COc1ccc(CCN2C(=O)c3cccc4cccc(c34)C2=O)cc1OC | 10 | -7 | 17334* | 11 | -17
Cc1cc(SCc2ccc([N+](=O)[O-])cc2)nc(=O)[nH]1 | 1 | 6 | 5567 | 0 | -1
CCNC(=O)C(C)Oc1ccc(Cl)cc1Cl (centres undefined) | -1 | -2 | 3857 | 0 | 3
CC(C)(C)S(=O)(=O)N1C[C@H]2C(=CC[C@@H]3C(=O)N(c4ccccc4)C(=O)[C@@H]32)[C@H]1CCO | -4 | -8 | 3649 | 0 | -3
COC(=O)N1CCC2CC1c1c(Cl)cccc12 (centres undefined) | 3 | x | 5847 | 0 | -10
COc1cccc(OC)c1C(=O)Nc1ccc2c(c1)OCCO2 | -5 | 7 | 25227* | -4 | -1
Cc1cc(C(=O)OC(C)C(=O)NC2CCCCC2C)c2ccccc2n1 (centres undefined) | -3 | -5 | 3877 | 0 | -7
CN(C(=O)Nc1ccccc1)C1CCCCC1 | 4 | 0 | 5352 | -1 | -8
N#CCCCSc1ncccc1-c1nc2ccccc2[nH]1 | 1 | 2 | 19935* | 2 | -5
COc1cc(-c2ccc(N3C(c4ccsc4)=Cc4ccc(F)cc4C3c3c[nH]c4ccc(C#N)cc34)cc2)cc(OC)c1OC (centres undefined) | 3 | x | 5543 | 0 | -2
O=C(O)c1ccc(Sc2nnc(-c3cccc(Br)c3)o2)c([N+](=O)[O-])c1 | -3 | -1 | 22792* | u | -3
O=C(c1cc(-c2cccnc2)nc2ccccc12)N1CCC2(CC1)OCCO2 | -2 | 6 | 19594* | 2 | -10
CC1(C(=O)NC2CCCCC2)CCC(=O)N1C1CCN(Cc2ccccc2)CC1 (centres undefined) | -5 | x | 4226 | 0 | -6
CC(=O)OC1CCC2(C)C(CCC3C2CC(=O)C2(C)C3CC(C3CCCC3=O)C2C(C)=O)C1 (centres undefined) | 4 | -2 | 3742 | 0 | 7
COc1cc(C(C(=O)NC2CCCCC2)N(Cc2cccs2)C(=O)Cc2c[nH]c3ccccc23)cc(OC)c1OC (centres undefined) | -4 | -3 | 23578* | -3 | -2
O=C(/C=C/c1c(F)cccc1Cl)Nc1ccncc1 | -4 | 2 | 2564 | 0 | 2
CCOc1ccc(C(=O)CCC(=O)O)cc1 | -2 | -10 | 10329 | 0 | -1
CCCCCCOc1ccc(C(=O)O)cc1 | 0 | 7 | 4376 | 0 | 1
COc1ccc(Nc2nc(N3CCCC3)nc(N3CCCC3)n2)c(OC)c1 | -3 | -3 | 20538* | -1 | -4
CCC1(CC)C(=O)NC(=O)NC1=NCCc1c[nH]c2ccccc12 | -1 | 2 | 21453* | -2 | 0
CCOC(=O)c1nn(-c2ccc(Cl)cc2)c2nc(CC)c(C#N)c(=O)n12 | 0 | 2 | 16274* | 1 | -2
O=C(c1cccnc1)N1CCN(S(=O)(=O)c2ccc(Cl)cc2)CC1 | 5 | -6 | 4285 | 0 | -1
SMILES | BoNT-F LC inh | MazEF act | Autofluor counter | BoNT-A LC inh2 | Anthrax LF prot
COc1ccc(NC(=O)CSc2ncn(-c3ccccc3)n2)cc1Cl | 5 | -7 | 19084* | 5 | -14
CCOC(=O)C1CCCN(C(=O)Cc2c(F)cccc2Cl)C1 (centres undefined) | 0 | 1 | 12928 | -1 | 1
Cc1ccccc1-c1cc2nc(C)c(C)c(=O)n2[nH]1 | 23 | 12 | 4097 | 1 | -10
CCOC(=O)c1ccccc1NC(=O)CSc1nnc(Cc2cccn2C)n1-c1ccc(F)cc1 | 0 | 6 | 23284* | 1 | -6
Cc1cc(NC(=O)CCC(=O)N(c2ccccc2)C(C(=O)NC2CCCC2)c2ccc(F)cc2)no1 (centres undefined) | 3 | 4 | 3997 | 2 | -2
Oc1ccc(CN2CCc3ccccc3C2)c2cccnc12 | -12 | 4 | 16689* | -2 | -3
Cc1nn2c(C)nc3sc4c(c3c2nc1=O)CC(C)(C)OC4 | -6 | 7 | 25222* | -6 | 1
